Screens from PubChem.
Only some compounds are listed: those with a hit (about 11% of all), similar ones and a draw of the others.
Pf growth 48h – inhibits P. falciparum growth in the first generation, 48 h. P. falciparum luciferase growth in erythrocytes, 48 h. Potency, µM (doses to about 28.7 µM), for the others: at the highest dose activity change, negative = inhibition, hits mostly inhibitors. 5.9% of 310,000 active. AID 504832
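Luciferase-expressing parasites in RBCs, 2% Hct / 0.1% parasitemia final; RPMI 1640 + 0.5% Albumax; 37 C, 5% CO2, one generation; luminescence read-out, lower signal = inhibition.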
Pf growth 96h – inhibits malaria parasite growth, 96 h; P. falciparum luciferase reporter growth, 96 h; 6.9% of 320,000 active; AID 504834; Potency, µM (doses to about 28.7 µM), for the others: at the highest dose activity change, negative = inhibition, hits mostly inhibitors
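P. falciparum expressing integrated firefly luciferase grown in erythrocytes (2% hematocrit, 0.05% parasitemia final) with compounds for 96 hours at 37 C, 5% CO2. Growth inhibition read as loss of luminescence after adding luciferase detection reagent.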
HCV inhibitor – inhibitors of hepatitis C virus infection. Huh7.5.1 HCVcc-Cre infection, luciferase reporter, 44 h. Potency, µM (titrated, usually from 41.8 µM), without a hit: at the top dose activity change, negative = inhibition, hits mostly inhibitors. 3.4% of 340,000 active
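After 44 h co-culture of compound, cells and HCVcc-Cre (~0.5 moi), substrate is added for 15 min at room temperature and luciferase measured over 15 sec. Cells were seeded at 1,000/well and pre-cultured 4 h.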
AMA1-RON2 inh – disrupts binding of P. falciparum AMA1 to RON2; AlphaScreen AMA1-biotinylated RON2 peptide binding; Potency, µM (top dose mostly 58.2 µM), inactives show at the top dose activity change, negative = inhibition, usual class: inhibitors; 0.2% of 360,000 active;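 also: 0% = vehicle wells and -100% = peptide control; nearly all actives have a fitted effect of over 45% in size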
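AMA1 (3D7) with his tag at 25 nM final met compounds first, then biotinylated RON2 peptide at 25 nM; detection used donor plus acceptor beads, 10 µg/mL apiece, read by AlphaScreen after 30 min at room temperature.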
Active calls of the source: *; i = inactive; ? = inconclusive; / = no result shown; [ ] = remark or other dose. Calls follow the shape of the dose curve; as a rule, active = well fitted curve in the direction sought with a large enough effect; inconclusive = small, poorly fitted or top-dose-only effect, or another doubt; inactive = no such curve, though single readings can be large; an effect the other way counts as inactive or inconclusive. Unless noted, % is scaled to controls: 0 for no effect and ±100 for the full control effect; potency is read from the fitted curve at half-maximal effect.

SMILES | Pf growth 48h | Pf growth 96h | HCV inhibitor | AMA1-RON2 inh
COC(=O)c1sccc1NC(=O)CC1C(=O)NCCN1C(=O)Nc1cc(Cl)ccc1OC (stereo not drawn) | -19% | ? | -4% | -11%
Cc1ccc(NC(=O)CSc2nc(O)cc(=O)n2C)cc1 | -4% | -1% | -4% | 11%
Cc1cccc(S(=O)(=O)Nc2ccc(C)c3c2OC(C)(C)C3)c1 | ? | / | ? | -7%
O=C(Nc1nc2ccccc2c(=O)s1)c1ccco1 | 2.1µM* | 2% | -5% | -5%
O=C1NC(c2ccccc2)=C(c2ccc3ccccc3n2)C(c2ccccc2)N1 (stereo not drawn) | 12µM* | 5.2µM* | ? | -7%
NC(=O)c1ccc(Oc2ccc3ccc(=O)oc3c2)c([N+](=O)[O-])c1 | 5% | 0% | 5% | 0%
CCCCc1ccc(NS(=O)(=O)N(C)C)cc1 | 24% | 10µM* | 16% | 39%
O=C(Nc1nnc([C@@H]2C[C@H](O)[C@@H](CO)O2)s1)c1cccc(C(F)(F)F)c1 | / | / | / | 0%
O=C(C1CCC(CNS(=O)(=O)c2cccc3cccnc23)CC1)N1CCCC1 (stereo not drawn) | -2% | 13µM* | -4% | -6%
O=C(CSc1nc2ccsc2c(=O)n1Cc1ccc(C(=O)O)cc1)NCC1CCCO1 (stereo not drawn) | -9% | ? | 3% | -26%
Clc1cccc(-c2nn3c(Cn4cnc5ccccc54)nnc3s2)c1 | 13µM* | 13% | -30% | -1%
COc1ccc(N2CCN(C3CCCN(S(=O)(=O)c4ccccc4)C3)CC2)cc1 (stereo not drawn) | -9% | 18% | -13% | -23%
CCCCOc1ccc(S(=O)(=O)N2CCN(C)CC2)cc1 | / | / | -1% | 0%
CCOc1ccc(N2CC(=O)Nc3ccccc3NCC2=O)cc1 | -2% | 8.3µM* | 1% | -10%
CCCCC(=O)NC(c1ccc(Cl)cc1)c1ccc2cccnc2c1O (stereo not drawn) | / | / | ? | 79%
CC(=O)Nc1cc(-c2ccccc2)nn1Cc1ccc(Cl)cc1 | 22% | 30% | -7% | 1%
CCOC(=O)c1c(N)sc2c(OCC)c(Br)ccc12 | -21% | 431% | 10µM* | -5%
O=C(CN(Cc1ccco1)C(=O)CNS(=O)(=O)c1ccc(Cl)cc1)NCC1CCCO1 (stereo not drawn) | 1.9µM* | 0% | 3% | -15%
CCC1CCCCN1C(=O)COC(=O)c1cc2ccccc2cc1O (stereo not drawn) | / | -8% | -11% | 6%
Nn1c(SCC(=O)Nc2ccc(F)c(F)c2)nnc1C1CCCCC1 | -28% | 12µM* | -2% | 4%
Cn1c(NCCc2ccncc2)nc2cc(-c3ccsc3)sc2c1=O | / | / | / | 0%
CC(C)(C)c1ccc(CC(=O)N2CCC2(C)C(=O)NS(=O)(=O)c2ccccc2Cl)cc1 (stereo not drawn) | / | / | / | 0%
CC(=O)N1N=C(c2cccc(NS(C)(=O)=O)c2)CC1c1ccc2c(c1)OCO2 (stereo not drawn) | 26% | -87% | -19% | -4%
Cc1ccc(C(=O)Nc2ccc(S(=O)(=O)NCc3ccco3)cc2)cc1 | / | 13% | ? | -6%
C/C(=N\NC(=O)c1ccco1)c1ccc(NC(=O)c2ccccc2)cc1 | 325% | 13µM* | -15% | 15%
SMILES | Pf growth 48h | Pf growth 96h | HCV inhibitor | AMA1-RON2 inh
CCN(CC)S(=O)(=O)c1cccc(NC(=O)COc2ccc(F)cc2Br)c1 | -14% | ? | 11µM* | 1%
COc1ccc(Cc2nnc(SCC(=O)N3CCCCC3)o2)cc1 | -6% | -8% | -7% | -11%
Cc1ccc(CN2C3=NCCN3c3ccccc32)cc1 | ? | 5% | -23% | -4%
CC(=O)N1CCN(Cc2nc3cc(NC(=O)c4ccccc4Cl)ccc3n2C)CC1 | ? | i | -20% | 18%
CCOC(=O)CCCc1c[nH]c2ccccc12 | -10% | ? | ? | 0%
COc1cc2c(cc1OC)C(=Cc1ccc(N(C)C)cc1)C=C2 | / | / | 10µM* | 8.9µM*
CCCCCCCCN1C(=O)[C@H](CC(=O)NCc2cccc(C(F)(F)F)c2)C[C@@]2(C(=O)OCC)CCCC=C12 | / | / | / | 3%
O=C(CSc1ccc(C(F)(F)F)cc1[N+](=O)[O-])N1CCOCC1 | 61% | ? | 4% | -2%
O=C(N[C@@H]1CC[C@@H](CCn2cc(-c3ccccc3)nn2)O[C@@H]1CO)c1cnccn1 | / | / | / | 3%
Fc1cccc(Cl)c1Cn1nnc2c(NCc3ccncc3)ncnc21 | ? | i | 10µM* | 8%
Cc1ccc(N2CC(C(=O)Nc3nnc(SCCC4OCCO4)s3)CC2=O)cc1 (stereo not drawn) | ? | ? | 2% | 1%
CC1(C(=O)NCc2cccs2)Cc2c(-c3ccc4c(c3)OCO4)ccnc2O1 (stereo not drawn) | / | / | / | -3%
Cc1cnc(NC(=O)c2cccc(S(=O)(=O)N3CC(C)OC(C)C3)c2)s1 (stereo not drawn) | ? | 13µM* | 11µM* | 77%
COC(=O)c1c(NC(=O)Cc2cccs2)sc(C)c1C | -4% | / | 11µM* | 9%
Cc1c(Br)c([N+](=O)[O-])nn1CC(=O)Nc1c(C)n(C)n(-c2ccccc2)c1=O | 17% | 2.9µM* | 3% | -2%
Cc1cc(C(=O)CN2C(=O)NC(C)(CC(C)C)C2=O)c(C)n1-c1ccc2c(c1)OCO2 (stereo not drawn) | ? | 4.1µM* | -3% | -2%
COc1cc(NC(=O)CN2C(=O)NC(C)(c3ccc4ccccc4c3)C2=O)c(C)cc1[N+](=O)[O-] (stereo not drawn) | ? | ? | ? | 1%[11.6 µM]
CCCCN(C)S(=O)(=O)c1cc(Br)cc2c1N(C(=O)C1CC1)CC2 | 4.7µM* | ? | ? | -1%
CC(C)(CNC(=O)c1ccc(Br)o1)CNC(=O)c1ccc(Br)o1 | 0% | -23% | ? | -7%
Clc1ccc(Nc2c3c(nc4ncnn24)CCC3)cc1 | ? | ? | -9% | 96%
Cc1ccc(CNC(=O)CCS(=O)(=O)c2cc(Br)cc3c2N(C(=O)C2CC2)CC3)o1 | 2.6µM* | 12µM* | -8% | -2%
O=C(CNC(=O)c1ccccc1F)N/N=C/c1ccc2c(c1)OCO2 | 107% | -18% | 9% | 13%
O=C(NCCCN1CCOCC1)c1ccc2c(c1)N(Cc1ccccc1F)C(=O)c1ccccc1S2=O (stereo not drawn) | -24% | 15µM* | -13% | 12%
CCOc1ccc(N2C(=O)CNC2=S)cc1 | -2% | ? | 8% | 67%
COc1ccc2ccccc2c1CNC(C)c1ccccc1 (stereo not drawn) | -53% | ? | 5.6µM* | -17%
CCN(CC)S(=O)(=O)c1ccc(NC(=O)c2ccc(CN3CCOCC3)cc2)cc1 | 6.6µM* | -15% | ? | -12%
